# Data as given in ChEMBL document CHEMBL5606460, “ASAP - DENV-2 NS2B-NS3 protease fluorescence single point” (2024).
# Out of some 2,000 compounds screened, about 110 (5.5%) showed an effect of 50% or more. Only a selection was taken, and strong results are over-represented in it overall.
# Molecular target: Genome polyprotein (dengue virus type 2) (UniProt P29990)
# [1] = Thailand/16681/1984, Concentration 25.0 uM, Number of replicates 1.0
smiles,measurement,setting,value
O=Cc1ccc(N2CCC(C(=O)N3CCN(Cc4ccc(Cl)nc4)CC3)CC2)cc1,inhibition,[1],10.1%
C[C@H](NC(=O)C1CCN(c2ccc(C=O)cc2)CC1)c1cccc(C(F)(F)F)c1,inhibition,[1],11%
O=Cc1ccc(N2CCC(C(=O)N[C@H]3C[C@@H]3c3ccc(F)c(F)c3)CC2)cc1,inhibition,[1],12.2%
O=Cc1ccc(N2CCC(C(=O)NCc3ccccc3OC(F)(F)F)CC2)cc1,inhibition,[1],12.7%
O=Cc1ccc(N2CCC(C(=O)Nc3ccc(Oc4ccc(Cl)cc4)cc3)CC2)cc1,inhibition,[1],3.01%
O=C(c1cc2ccccc2[nH]1)N1CCC[C@H](c2c[nH]c3ncccc23)C1,inhibition,"Thailand/16681/1984, Concentration 49.5 uM, Number of replicates 2.0, Standard deviation 0.6846779142829902 %",3.74%
same,inhibition,"Thailand/16681/1984, Concentration 99.01 uM, Number of replicates 2.0, Standard deviation 0.6286192340156203 %",6.35%
same,inhibition,"Thailand/16681/1984, Concentration 198.0 uM, Number of replicates 2.0, Standard deviation 0.39513209958624096 %",4.86%
O=Cc1ccc(N2CCC(C(=O)N3CCO[C@@H](c4ccccc4)C3)CC2)cc1,inhibition,[1],8.68%
Cc1cc(CO)c2cccc(Cc3cccc(C(=O)NCCN4CCOCC4)c3)c2n1,inhibition,"Thailand/16681/1984, Concentration 49.95 uM, Number of replicates 2.0, Standard deviation 1.1800261159088588 %",-8.12%
same,inhibition,"Thailand/16681/1984, Concentration 99.9 uM, Number of replicates 2.0, Standard deviation 0.7869239771342965 %",-3.46%
O=C(NCC1(c2ccncc2F)CCC1)[C@@]1(c2ccc(F)cc2)CCCNC1,inhibition,"Thailand/16681/1984, Concentration 49.5 uM, Number of replicates 2.0, Standard deviation 0.9074685157350926 %",-2.89%
same,inhibition,"Thailand/16681/1984, Concentration 99.01 uM, Number of replicates 2.0, Standard deviation 1.7740222143666056 %",-1.32%
same,inhibition,"Thailand/16681/1984, Concentration 198.0 uM, Number of replicates 2.0, Standard deviation 1.670161679604597 %",-0.296%
Cc1cc(CO)c2cccc(CC(=O)N[C@@H](CCC(N)=O)C(=O)O)c2n1,inhibition,"Thailand/16681/1984, Concentration 49.95 uM, Number of replicates 2.0, Standard deviation 0.1031646955614498 %",95.6%
same,inhibition,"Thailand/16681/1984, Concentration 99.9 uM, Number of replicates 2.0, Standard deviation 0.012461980167701147 %",98.7%
Cc1cc(CO)c2cccc(Cc3ccccc3C(=O)N[C@@H](CCC(N)=O)C(=O)O)c2n1,inhibition,"Thailand/16681/1984, Concentration 49.95 uM, Number of replicates 2.0, Standard deviation 0.9816783263695582 %",12.6%
same,inhibition,"Thailand/16681/1984, Concentration 99.9 uM, Number of replicates 2.0, Standard deviation 0.9155644195718532 %",39.4%
Cc1cc(CO)c2cccc(Cc3cccc(C(=O)N[C@@H](CCCN)C(=O)O)c3)c2n1,inhibition,"Thailand/16681/1984, Concentration 49.95 uM, Number of replicates 2.0, Standard deviation 0.7049975000059713 %",-1.78%
same,inhibition,"Thailand/16681/1984, Concentration 99.9 uM, Number of replicates 2.0, Standard deviation 0.2824297407941699 %",11.7%
Cc1cc(CO)c2cccc(CC(=O)N[C@@H](C)C(N)=O)c2n1,inhibition,"Thailand/16681/1984, Concentration 49.95 uM, Number of replicates 2.0, Standard deviation 0.6764350022386235 %",-6.74%
same,inhibition,"Thailand/16681/1984, Concentration 99.9 uM, Number of replicates 2.0, Standard deviation 0.17585957987303982 %",-4.59%
Cc1cc(CO)c2cccc(Cc3cccc(C(=O)N[C@@H](CCC(N)=O)C(=O)O)c3)c2n1,inhibition,"Thailand/16681/1984, Concentration 49.95 uM, Number of replicates 2.0, Standard deviation 0.9076569964416333 %",26.5%
same,inhibition,"Thailand/16681/1984, Concentration 99.9 uM, Number of replicates 2.0, Standard deviation 0.5346782919570826 %",79%
Cc1cc(CO)c2cccc(Cc3cccc(C(=O)N[C@@H](CCN)C(=O)O)c3)c2n1,inhibition,"Thailand/16681/1984, Concentration 49.95 uM, Number of replicates 2.0, Standard deviation 0.6194784255105775 %",-9.07%
same,inhibition,"Thailand/16681/1984, Concentration 99.9 uM, Number of replicates 2.0, Standard deviation 14.524673907807347 %",0.432%
OB1CCc2c(cccc2N2CC[C@@H](O)C2)O1,inhibition,"Thailand/16681/1984, Concentration 49.5 uM, Number of replicates 2.0, Standard deviation 2.1653827241885084 %",-1.07%
same,inhibition,"Thailand/16681/1984, Concentration 99.01 uM, Number of replicates 2.0, Standard deviation 1.9510885480745654 %",-0.363%
same,inhibition,"Thailand/16681/1984, Concentration 198.0 uM, Number of replicates 2.0, Standard deviation 2.0113725552722737 %",1.02%
Cc1nnccc1Cn1cc(C2CCNCC2)c(C)n1,inhibition,"Thailand/16681/1984, Concentration 49.5 uM, Number of replicates 2.0, Standard deviation 1.059758229221688 %",-5.29%
same,inhibition,"Thailand/16681/1984, Concentration 99.01 uM, Number of replicates 2.0, Standard deviation 7.779121042682183 %",2.01%
same,inhibition,"Thailand/16681/1984, Concentration 198.0 uM, Number of replicates 2.0, Standard deviation 1.1444678313445817 %",-3.21%
Cc1cc(CO)c2cccc(C[C@H](NC(=O)[C@@H](N)c3ccsc3)C(=O)O)c2n1,inhibition,"Thailand/16681/1984, Concentration 49.95 uM, Number of replicates 2.0, Standard deviation 1.7977802295531586 %",8.31%
same,inhibition,"Thailand/16681/1984, Concentration 99.9 uM, Number of replicates 2.0, Standard deviation 1.1856845832025373 %",20.1%
Cc1cc(CO)c2cccc(Cc3ccccc3NC(=O)c3ccno3)c2n1,inhibition,"Thailand/16681/1984, Concentration 49.95 uM, Number of replicates 2.0, Standard deviation 3.752588616330447 %",3.29%
same,inhibition,"Thailand/16681/1984, Concentration 99.9 uM, Number of replicates 2.0, Standard deviation 1.45880155634974 %",6.29%
Cc1cccc(C)c1OC[C@H](C)NC(=O)C1CCN(c2ccc(C=O)cc2)CC1,inhibition,[1],6.86%
CCCN(C)C(=O)c1cc(Cl)ccc1NS(=O)(=O)c1ccc(Oc2ccccc2Cl)cc1,inhibition,"Thailand/16681/1984, Concentration 49.5 uM, Number of replicates 2.0, Standard deviation 0.9470295707961462 %",75.9%
same,inhibition,"Thailand/16681/1984, Concentration 99.01 uM, Number of replicates 2.0, Standard deviation 0.4835625940830703 %",88.8%
same,inhibition,"Thailand/16681/1984, Concentration 198.0 uM, Number of replicates 2.0, Standard deviation 0.2692812727579233 %",93.4%
CN(CCS(N)(=O)=O)C(=O)c1cc(Cl)ccc1NS(=O)(=O)c1ccc(Oc2ccccc2Cl)cc1,inhibition,"Thailand/16681/1984, Concentration 49.5 uM, Number of replicates 2.0, Standard deviation 3.051075775612508 %",8.12%
same,inhibition,"Thailand/16681/1984, Concentration 99.01 uM, Number of replicates 2.0, Standard deviation 2.2523140974306535 %",55.8%
same,inhibition,"Thailand/16681/1984, Concentration 198.0 uM, Number of replicates 2.0, Standard deviation 0.05978513602530914 %",97.7%
CN(c1ccc(Cl)cc1C(N)=O)S(=O)(=O)c1ccc(Oc2ccccc2Cl)cc1,inhibition,"Thailand/16681/1984, Concentration 49.5 uM, Number of replicates 2.0, Standard deviation 0.11551161483271621 %",1.15%
same,inhibition,"Thailand/16681/1984, Concentration 99.01 uM, Number of replicates 2.0, Standard deviation 0.4161514072882 %",3.78%
same,inhibition,"Thailand/16681/1984, Concentration 198.0 uM, Number of replicates 2.0, Standard deviation 1.5666270190069185 %",5.59%
CNC(=O)c1cc(Cl)ccc1N(C)S(=O)(=O)c1ccc(Oc2ccccc2Cl)cc1,inhibition,"Thailand/16681/1984, Concentration 49.5 uM, Number of replicates 2.0, Standard deviation 1.1912141654334696 %",-2.39%
same,inhibition,"Thailand/16681/1984, Concentration 99.01 uM, Number of replicates 2.0, Standard deviation 1.3706697565683075 %",-0.121%
same,inhibition,"Thailand/16681/1984, Concentration 198.0 uM, Number of replicates 2.0, Standard deviation 0.031456216092408736 %",3.32%
